Here are results for 20 compounds from PubChem BioAssay.

A short description of assay [1]: antimalarial activity against Dd2 strain (AID 2302;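 active = growth inhibition above 50% at the single 2 µM test dose, taken to imply half-maximal potency below 2 µM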;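 also: 0% = DMSO untreated growth and 100% = chloroquine plus artemisinin killed control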). To be noted: P. falciparum Dd2 in RBCs, LDH growth readout, 72 h; at 2 µM; hits give high values.
The nature of assay [2]: HepG2 cytotoxicity, primary screen, cytotoxicity control for P. falciparum antimalarial project, cell-based, ATP luminescence (AID 2303;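 active = inhibition above 50%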;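 also: 0% = DMSO wells and 100% = digitonin-killed cells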). To be noted: HepG2 viability, 24-48 h, at 10 µM, hits give high values.
The target of assay [3] is L-lactate dehydrogenase (Plasmodium falciparum (isolate CDC / Honduras)) (UniProt Q27743). The assay can be described thus: PfLDH activity inhibition – cell lysate, 3D7 strain, counter-screen for P. falciparum growth inhibition project (AID 2304).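 Also: 0% = vehicle and 100% = reference inhibitor.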 To be noted: P. falciparum 3D7 crude extract, LDH APAD/NBT absorbance; at 2 µM; hits give high values.
A short description of assay [4]: inhibition of 3D7 malaria parasite growth – strain 3D7 (AID 2306).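 Also: 0% = DMSO wells and 100% = chloroquine plus artemisinin control wells.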 To be noted: P. falciparum 3D7 erythrocytic growth, LDH absorbance, 72 h; at 2 µM; hits give high values.
The target of assay [5] is Calcium-dependent protein kinase 1 (Plasmodium falciparum (isolate 3D7)) (UniProt P62344). The assay can be described thus: PfCDPK1 kinase inhibitors, biochemical, TCAMS library (AID 1159585; cut-off not given, nearly all actives have IC50 up to about 0.98 µM;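 also: inhibitors leave more ATP so luminescence rises with inhibition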). To be noted: recombinant PfCDPK1, Kinase-Glo ATP depletion luminescence.
For assay [6], the target named is Plasmodium falciparum protein kinase 6 (PK6, PF3D7_1337100) (UniProt Q8IDW1). The assay can be described thus: PfPK6 kinase inhibitors, biochemical, TCAMS library (AID 1159586). To be noted: recombinant PfPK6, Kinase-Glo ATP depletion luminescence.
Assay [7] has as its target Protein kinase 7 (PK7), Plasmodium falciparum 3D7 (PF3D7_0213400) (UniProt Q7YTF7). The assay can be described thus: inhibition of Plasmodium PK7 catalytic activity – biochemical, TCAMS antimalarial set, Kinase-Glo luminescence (AID 1159587). To be noted: recombinant PfPK7, Kinase-Glo ATP depletion luminescence.
Assay [8] addresses Calcium-dependent protein kinase 4 (Plasmodium falciparum (isolate 3D7)) (UniProt Q8IBS5). The assay can be described thus: PfCDPK4 kinase inhibitors, biochemical, TCAMS library (AID 1159588; cut-off not given, nearly all actives have IC50 up to about 0.91 µM). To be noted: recombinant PfCDPK4, Kinase-Glo ATP depletion luminescence.

Unmarked numbers belong to inactive results. For some of these results: Potency and affinity values are given separately. Active and inactive are the calls of the source. Unless noted, no rule for the calls is given here.

Sequence of Protein kinase 7 (PK7), Plasmodium falciparum 3D7 (PF3D7_0213400) (Q7YTF7 1-343): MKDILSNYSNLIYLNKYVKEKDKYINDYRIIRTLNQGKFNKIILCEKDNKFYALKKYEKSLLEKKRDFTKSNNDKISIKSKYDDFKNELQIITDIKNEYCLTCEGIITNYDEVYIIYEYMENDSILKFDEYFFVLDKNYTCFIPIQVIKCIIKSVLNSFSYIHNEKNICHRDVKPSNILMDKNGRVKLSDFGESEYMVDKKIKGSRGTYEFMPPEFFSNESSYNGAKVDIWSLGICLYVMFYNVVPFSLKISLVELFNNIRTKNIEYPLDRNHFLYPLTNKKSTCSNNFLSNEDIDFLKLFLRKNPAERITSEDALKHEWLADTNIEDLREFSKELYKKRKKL
Sequence of L-lactate dehydrogenase (Plasmodium falciparum (isolate CDC / Honduras)) (Q27743 whole entry, looked up): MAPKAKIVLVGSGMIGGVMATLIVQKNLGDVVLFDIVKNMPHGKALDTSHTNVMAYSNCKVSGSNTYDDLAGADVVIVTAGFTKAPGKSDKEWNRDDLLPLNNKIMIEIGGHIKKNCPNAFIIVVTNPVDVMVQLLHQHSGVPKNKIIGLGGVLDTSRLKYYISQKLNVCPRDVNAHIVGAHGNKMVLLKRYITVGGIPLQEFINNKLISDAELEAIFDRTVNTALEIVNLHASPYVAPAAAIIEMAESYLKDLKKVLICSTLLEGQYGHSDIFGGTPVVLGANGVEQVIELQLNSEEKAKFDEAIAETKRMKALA
Sequence of Calcium-dependent protein kinase 1 (Plasmodium falciparum (isolate 3D7)) (P62344 whole entry, looked up): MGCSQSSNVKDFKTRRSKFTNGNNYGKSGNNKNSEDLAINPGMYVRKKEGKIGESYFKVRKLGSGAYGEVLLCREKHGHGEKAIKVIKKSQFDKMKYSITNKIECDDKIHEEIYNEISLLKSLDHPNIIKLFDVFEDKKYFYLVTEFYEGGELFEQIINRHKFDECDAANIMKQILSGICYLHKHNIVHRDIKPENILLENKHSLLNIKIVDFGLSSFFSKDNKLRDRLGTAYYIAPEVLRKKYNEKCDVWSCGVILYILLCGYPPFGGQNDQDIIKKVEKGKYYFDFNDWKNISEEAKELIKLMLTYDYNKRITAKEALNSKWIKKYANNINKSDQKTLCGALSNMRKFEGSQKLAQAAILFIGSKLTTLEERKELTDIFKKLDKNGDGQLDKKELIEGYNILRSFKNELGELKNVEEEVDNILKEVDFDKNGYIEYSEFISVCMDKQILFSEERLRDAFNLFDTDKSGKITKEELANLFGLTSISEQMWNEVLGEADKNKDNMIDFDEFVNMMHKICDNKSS
Sequence of Plasmodium falciparum protein kinase 6 (PK6, PF3D7_1337100) (Q8IDW1 1-305): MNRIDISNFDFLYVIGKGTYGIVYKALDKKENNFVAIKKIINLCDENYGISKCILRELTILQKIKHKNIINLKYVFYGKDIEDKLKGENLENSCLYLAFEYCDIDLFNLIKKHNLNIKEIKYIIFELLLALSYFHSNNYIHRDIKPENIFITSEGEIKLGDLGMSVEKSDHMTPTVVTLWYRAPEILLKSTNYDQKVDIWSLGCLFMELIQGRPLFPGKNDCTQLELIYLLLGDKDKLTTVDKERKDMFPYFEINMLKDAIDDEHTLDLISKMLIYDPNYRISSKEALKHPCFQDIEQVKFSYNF
Sequence of Calcium-dependent protein kinase 4 (Plasmodium falciparum (isolate 3D7)) (Q8IBS5 whole entry, looked up): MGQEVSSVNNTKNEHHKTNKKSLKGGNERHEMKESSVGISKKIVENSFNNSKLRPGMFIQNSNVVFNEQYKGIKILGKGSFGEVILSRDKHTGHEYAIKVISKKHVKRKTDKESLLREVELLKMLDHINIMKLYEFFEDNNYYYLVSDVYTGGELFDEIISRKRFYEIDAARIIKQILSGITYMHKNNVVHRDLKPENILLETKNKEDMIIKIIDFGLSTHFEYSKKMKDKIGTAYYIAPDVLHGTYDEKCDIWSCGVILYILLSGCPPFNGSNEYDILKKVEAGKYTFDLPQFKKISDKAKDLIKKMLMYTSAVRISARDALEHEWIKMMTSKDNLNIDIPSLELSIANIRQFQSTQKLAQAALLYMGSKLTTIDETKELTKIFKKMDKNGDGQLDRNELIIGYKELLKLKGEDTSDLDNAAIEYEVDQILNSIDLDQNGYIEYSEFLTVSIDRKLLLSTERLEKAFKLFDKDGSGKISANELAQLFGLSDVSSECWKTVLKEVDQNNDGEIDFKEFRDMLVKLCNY

Consider `COc1cccc([C@@H](CC(=O)Nc2cc(C(F)(F)F)ccc2OC)Nc2ccc(C#N)c3ccccc23)c1`, for which the growth inhibition in assay [1] was 53% (active); in assay [4], 96% (active). Also, the inhibition in assay [2] is 19%; in assay [3], -3%. The outcome in assay [5], in assay [6], in assay [7] and in assay [8] was inactive.

As to `CCN(CC)CCN(Cc1ccc(-c2ccc(C(F)(F)F)cc2)cc1)C(=O)c1ccc(-c2ccc(C#N)cc2)cc1`, the growth inhibition was 31% in assay [1] and 89% (active) in assay [4]. Also, the results for the inhibition in assay [2] and in assay [3] were 38% and -5%, respectively. In addition, the outcome in assay [5], in assay [6], in assay [7] and in assay [8] was inactive.

For `CCOC(=O)c1c(SCc2cccc(F)c2F)[nH]c2ccccc2c1=O`, the figures for the growth inhibition in assay [1] and in assay [4] were 95% (active) and 98% (active), respectively. The inhibition in assay [2] was 1%; in assay [3], -2%. The outcome in assay [5], in assay [6], in assay [7] and in assay [8] was inactive.

With `C=CCn1c(=N)n(CC(O)c2ccc(Cl)c(Cl)c2)c2ccccc21` (stereo not given), the values for the growth inhibition in assay [1] and in assay [4] were 80% (active) and 91% (active), respectively. For the same compound, the inhibition in assay [2] was 15%; in assay [3], 1%. Besides, the result in assay [5], in assay [6], in assay [7] and in assay [8] was inactive.

Consider `Cc1cc(N2CCCC2)nc(Nc2ccc(NC(=O)C3CCCC3)cc2)n1`, for which the growth inhibition is 81% (active) in assay [1] and 102% (active) in assay [4]. Besides, the inhibition in assay [2] is 27%; in assay [3] it was 1%. The outcome in assay [5], in assay [6], in assay [7] and in assay [8] was inactive.

Regarding `CN1CCCN(Cc2cccc(-c3cccc(NS(=O)(=O)c4cccc5cccnc45)c3)c2)CC1`, the growth inhibition in assay [1] was 74% (active); in assay [4], 97% (active). Besides, the inhibition is 21% in assay [2] and -6% in assay [3]. The outcome in assay [5], in assay [6], in assay [7] and in assay [8] was inactive.

As to `C[C@@H](NC(=O)c1nn(-c2ccc(Cl)cc2)c(=O)c2ccccc12)C(C)(C)C`, the values for the growth inhibition in assay [1] and in assay [4] were 20% and 95% (active), respectively. For the same compound, the inhibition is 7% in assay [2] and -2% in assay [3]. Further, the outcome in assay [5], in assay [6], in assay [7] and in assay [8] was inactive.

As to `CCCNCc1ccc(-c2ccc(CN(C(=O)c3nn(-c4ccccc4)nc3C)C3CC3)cc2)nc1`, the growth inhibition in assay [1] was -3%; in assay [4], 101% (active). The inhibition in assay [2] was 23%; in assay [3] it was -2%. In addition, the outcome in assay [5], in assay [6], in assay [7] and in assay [8] was inactive.

`CCCCCNc1ccnc2cc(Cl)ccc12`: the figures for the growth inhibition in assay [1] and in assay [4] were 99% (active) and 97% (active), respectively. The inhibition was 12% in assay [2] and -2% in assay [3]. The outcome in assay [5], in assay [6], in assay [7] and in assay [8] was inactive.

Turning to `NS(=O)(=O)Cc1cccc(-c2ccnc3ccc(-c4cccc(S(N)(=O)=O)c4)cc23)c1`, the values for the growth inhibition in assay [1] and in assay [4] were 42% and 98% (active), respectively. For the same compound, the figures for the inhibition in assay [2] and in assay [3] were 39% and -2%, respectively. For the same compound, the result in assay [5], in assay [6], in assay [7] and in assay [8] was inactive.

Consider `CCOc1ccc2nc(C)cc(NN=Cc3cccc(C)n3)c2c1`, for which the growth inhibition is 73% (active) in assay [1] and 99% (active) in assay [4]. For the same compound, the inhibition in assay [2] is 6%; in assay [3], 0%. In addition, the outcome in assay [5], in assay [6], in assay [7] and in assay [8] was inactive.

On to `Fc1cccc(C=NNc2ccnc3ccc(C(F)(F)F)cc23)c1`, for which the growth inhibition in assay [1] is 97% (active); in assay [4] it was 100% (active). Besides, the inhibition in assay [2] is -2%; in assay [3], -4%. The result in assay [5], in assay [6], in assay [7] and in assay [8] was inactive.

Turning to `O=C(Nc1ccc(-c2nc3ccc(NC(=O)c4ccc(Br)cc4)cc3[nH]2)cc1)c1ccc(Br)cc1`, the growth inhibition in assay [1] is 4%; in assay [4] it was 98% (active). Also, the inhibition in assay [2] is 40%; in assay [3] it was 3%. Further, the outcome in assay [5], in assay [6], in assay [7] and in assay [8] was inactive.

On to `CN(C)CCCn1cncc1-c1ccc2ncnc(Nc3ccc(OCc4ccccc4)cc3)c2c1`, for which the growth inhibition in assay [1] and in assay [4] was 101% (active) in each case. Further, the inhibition in assay [2] was 37%; in assay [3], 2%. The result in assay [5], in assay [6], in assay [7] and in assay [8] was inactive.

In the case of `CC(C)C(C(=O)n1cc2c(ccc3nc(N)nc(N)c32)n1)C(C)C`, the values for the growth inhibition in assay [1] and in assay [4] were 49% and 98% (active), respectively. The values for the inhibition in assay [2] and in assay [3] were 58% (active) and -6%, respectively. In addition, the outcome in assay [5], in assay [6], in assay [7] and in assay [8] was inactive.

As to `O=C(N[C@H]1CCN(Cc2ccc(OCCN3CCNCC3)c(Cl)c2)C1)c1ccc(Cl)c(Cl)c1`, the growth inhibition is 5% in assay [1] and 101% (active) in assay [4]. In addition, the inhibition was 50% (active) in assay [2] and -1% in assay [3]. The result in assay [5], in assay [6], in assay [7] and in assay [8] was inactive.

In the case of `Cc1ccc(NC(=O)c2cccc(CN3CCCN(CC4CCCCC4)CC3)c2)cc1F`, the figures for the growth inhibition in assay [1] and in assay [4] were 42% and 85% (active), respectively. In addition, the inhibition in assay [2] is 22%; in assay [3], -2%. The outcome in assay [5], in assay [6], in assay [7] and in assay [8] was inactive.

For `Cc1ccccc1N1CCN(c2ccc(C(=O)NC(C)C)cn2)CC1`, the growth inhibition in assay [1] was 91% (active); in assay [4], 89% (active). In addition, the inhibition in assay [2] is 13%; in assay [3], -2%. Further, the outcome in assay [5], in assay [6], in assay [7] and in assay [8] was inactive.

Consider `CCN1CCN(c2cc(C)c3cc(NC(=O)c4cccc([N+](=O)[O-])c4)ccc3n2)CC1`, for which the growth inhibition in assay [1] was 73% (active); in assay [4], 99% (active). For the same compound, the inhibition is 74% (active) in assay [2] and -3% in assay [3]. For the same compound, the result in assay [5], in assay [6], in assay [7] and in assay [8] was inactive.

In the case of `Cc1ccc(Nc2cc(C)nn2-c2nc(C)cc(=O)[nH]2)cc1`, the results for the growth inhibition in assay [1] and in assay [4] were 95% (active) and 97% (active), respectively. Moreover, the inhibition in assay [2] is 54% (active); in assay [3], -3%. Further, the result in assay [5], in assay [6], in assay [7] and in assay [8] was inactive.
